Laboratory results as given in PubChem BioAssay (Tox21).
Records with an inconclusive call do not appear. A number with no mark means an inactive call. Calls of active or inactive are those of the source. The call rests on the fitted dose curve; in most records, active means well fitted cell-killing curve with a large enough effect in the repeat runs; inconclusive means weak or mixed curves, or effect the other way; inactive means no such curve, though single readings can be large or run the other way.

Experiment: qHTS assay to identify small molecule agonists of the estrogen receptor alpha (ER-alpha) signaling pathway in the presence of an antagonist - cell viability counter screen (AID 1259386);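 further: cells exposed to compounds for 22 h at 37 °C before the viability read; nearly all actives have a fitted effect of over 30% in size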
Details: VM7Luc4E2 viability, CellTiter-Fluor fluorescence, 22 h; series mostly up to 92.4 µM; activity change, negative = cytotoxicity: at the top concentration
Method in brief: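 In this counter screen, compound effects on VM7Luc4E2 viability were tested in the presence of the antagonist ICI-182,780 at 10.0nM final. Compounds were dosed at 15 concentrations, exposure lasted 22hr, and the CellTiter-Fluor signal was read.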
On the % scale 0 is the no-effect control and ±100 the full control effect; potency means the concentration at half of the fitted maximal effect.

Compound	activity change, negative = cytotoxicity	Potency
CCOC(=O)C(Cl)Cc1cc(-n2nc(C)n(C(F)F)c2=O)c(F)cc1Cl (centres undefined)	-2.5%	–
C[C@H](CN1CCOCC1)C(C(=O)N1CCCC1)(c1ccccc1)c1ccccc1	-5.4%	–
O=C(Cl)C(Cl)Cl	2.75%	–
Cc1ccc(S(=O)(=O)N[C@@H](CCCCN)C(=O)CCl)cc1	-6.69% [at 42.5 µM]	–
NC(=O)OCCCc1ccccc1	-0.354% [at 42.5 µM]	–
Cn1c(N)nc2c3cccnc3ccc21	–	26 µM (active)
C[C@@H](N)[C@@H](O)c1ccccc1	0.892% [at 42.5 µM]	–
CCC(CC)(CNC(=O)CCCO)c1cccc(OC)c1	-0.064% [at 42.5 µM]	–
CCOC(=O)c1ncn2c1CN(C)C(=O)c1c(I)cccc1-2	-2.01% [at 42.5 µM]	–
COc1cccc([C@@]2(O)CCCC[C@@H]2CN(C)C)c1	-3.15% [at 42.5 µM]	–
CCC(C(N)=O)N1CCCC1=O (centres undefined)	-1.38% [at 42.5 µM]	–
CC(=NC#N)N(C)Cc1ccc(Cl)nc1	3.8%	–
COc1cc(CC(C)N)cc(OC)c1OC (centres undefined)	-11.7%	–
ClC1=C(Cl)C2(Cl)C(CBr)CC1(Cl)C2(Cl)Cl (centres undefined)	–	inactive
CCCOC(=O)Cc1ccc(OCC(=O)N(CC)CC)c(OC)c1	0.225% [at 42.5 µM]	–
Cl/C=C/CCl	-2.84%	–
OCC(Cl)CCl (centres undefined)	-1.55%	–
C[C@H](N)C(=O)c1ccccc1	-8.9%	–
CCOP(=S)(OCC)Oc1ccc(Cl)cc1Cl	-1.88%	–
CCC(C)C(C)(COC(N)=O)COC(N)=O (centres undefined)	-0.399% [at 42.5 µM]	–
COC[C@@H](NC(C)=O)C(=O)NCc1ccccc1	7.09% [at 42.5 µM]	–
BrCc1ccc(Br)cc1	-0.675%	–
CCCCCCCCSC(=O)Oc1cc(Cl)nnc1-c1ccccc1	0.786%	–
CN1C(=O)COc2c(C(=O)NC3CN4CCC3CC4)cc(Cl)cc21 (centres undefined)	-3.44% [at 42.5 µM]	–
